These results are taken from PubChem BioAssay (Tox21).

The nature of experiment [1]: A CellTox Green Cytotoxicity Assay to monitor cytotoxicity in HepG2 cells - 8 hour (AID 1224890). Note: nearly all actives have a fitted effect of over 45% in size. Note: potency is the fitted concentration of half-maximal effect. A digest of the protocol:
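Continuous culture of HepG2 cells with a membrane-impermeant DNA dye; rising fluorescence marks dead cells. Compound exposure lasted up to 40 h at 37 C, with reads every 8 h from 0 h.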

The nature of experiment [2]: qHTS assay to identify small molecule antagonists of the estrogen receptor alpha (ER-alpha) signaling pathway using the BG1 cell line in the presence of 0.1 nM 17-beta-estradiol - cell viability counter screen (AID 1259241). Note: nearly all actives have a fitted effect of over 40% in size. Note: potency is the fitted concentration of half-maximal effect. A digest of the protocol:
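Live-cell protease activity (CellTiter-Fluor fluorescence, 30 min) was read in the same wells after VM7Luc4E2 cells had been exposed to compounds with 0.1 nM 17beta-estradiol for 22 hr at 37C.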
For orientation: Quantitative high-throughput screening tests each substance at several concentrations.

Experiment [3] in a line: qHTS assay to identify small molecule antagonists of the androgen receptor (AR) signaling pathway using the MDA cell line in the presence of 0.5 nM R1881 - cell viability counter screen (AID 1259242). Note: nearly all actives have a fitted effect of over 45% in size. A digest of the protocol: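 Fluorescence from CellTiter-Fluor, which reports protease activity of live cells, was read 30 min after reagent addition to MDA-kb2 cells that had been incubated 16 hr with compound and 0.5 nM R1881.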

The nature of experiment [4]: qHTS assay to identify small molecule phospholipidosis (PLD) inducers (AID 1259344; active = well fitted curve in the direction sought with a large enough effect; an effect the other way counts as inactive or inconclusive). A digest of the protocol:
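HepG2 cells, 900/well, treated with compound plus LipidTOX Red for 24 h at 37 C; amiodarone positive and DMSO negative controls. Fixed with paraformaldehyde/Hoechst, then high-content imaging scored LipidTOX pit count and integrated intensity per well and per cell.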

Experiment [5] can be described thus: qHTS assay to identify small molecule HDAC inhibitors (AID 1259364). Note: top concentration of the series differs between compounds; nearly all actives have a fitted effect of over 45% in size. A digest of the protocol: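 Endogenous HDAC class I/II activity was measured in wild-type HCT-116 cells by HDAC-Glo luminescence after 2 h compound treatment.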
The nature of experiment [6]: qHTS assay to identify small molecule HDAC inhibitors - cell viability counter screen (AID 1259365). Note: series mostly up to about 92 µM; nearly all actives have a fitted effect of over 50% in size. A digest of the protocol:
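HCT-116 (wild type), 1,500 cells/well, overnight 37C/5% CO2; compound in DMSO 2hr; CellTiter-Glo 30min RT; luminescence read.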

A short description of experiment [7]: qHTS assay to identify small molecule agonists of the sonic hedgehog signaling (Shh) pathway - cell viability counter screen (AID 1259366). Note: nearly all actives have a fitted effect of over 50% in size. Note: potency is the fitted concentration of half-maximal effect. A digest of the protocol: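 CellTiter-Fluor fluorescence read-out, 1 hr at 37C, added after 23hr compound exposure. Cells: 3T3 Gli1-Luc, an NIH/3T3 clone with stably integrated Gli1-Luc reporter, plated 4hr before compound.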

Experiment [8] in a line: qHTS assay to identify small molecule antagonists of the sonic hedgehog signaling (Shh) pathway - cell viability counter screen (AID 1259367). Note: nearly all actives have a fitted effect of over 55% in size. Note: potency is the fitted concentration of half-maximal effect. A digest of the protocol: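 NIH/3T3-derived Gli1-Luc reporter cells, 2,000/well, plated 4 hr before compound addition, then stimulated with conditioned medium for 24 hr at 37C. Viability measured in the same wells by CellTiter-Fluor fluorescence, reagent added at 23 hr for 1 hr.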

Experiment [9] can be described thus: qHTS assay to identify small molecule agonists of the sonic hedgehog signaling (Shh) pathway (AID 1259368; calls by dose curve;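 note: NIH/3T3-derived 3T3Gli1-Luc cells carrying a stable Gli1-driven firefly luciferase reporter; series mostly up to about 92 µM; nearly all actives have a fitted effect of over 15% in size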). A digest of the protocol: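 Luminescent signal was taken as a measure of Gli1-controlled luciferase expression in stably transfected NIH/3T3-derived cells that had been treated for 24 hr with compounds delivered in DMSO.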
In experiment [10] the target is Estrogen receptor (Homo sapiens) (UniProt P03372). The experiment can be described thus: qHTS assay to identify small molecule antagonists of the estrogen receptor alpha (ER-alpha) signaling pathway using the BG1 cell line in the presence of 0.1 nM 17-beta-estradiol (AID 1259244). Note: nearly all actives have a fitted effect of over 50% in size. Note: potency is the fitted concentration of half-maximal effect. A digest of the protocol:
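Quantitative high-throughput screen in VM7Luc4E2 cells: compound plus 0.1 nM E2 (final), 22 h, 37C, 5% CO2; ONE-Glo added, 30 min room temperature, luminescence measured.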

Several values for one entry are separate records, joined by “and”; a condition that tells them apart may be missing. Equal entries are not always repeated. Results filed as inconclusive are left out. Some compounds were tested as several samples or in several runs, with calls that do not always agree. Activity calls are given as the source filed them. Unless noted, calls come from the whole dose curve; as a rule, active = well fitted curve in the direction sought with a large enough effect in the repeat runs; inconclusive = weak or mixed curves; inactive = no such curve, though single readings can be large; an effect the other way counts as inactive or inconclusive.

Sequence of Estrogen receptor (Homo sapiens) (P03372 whole entry, looked up): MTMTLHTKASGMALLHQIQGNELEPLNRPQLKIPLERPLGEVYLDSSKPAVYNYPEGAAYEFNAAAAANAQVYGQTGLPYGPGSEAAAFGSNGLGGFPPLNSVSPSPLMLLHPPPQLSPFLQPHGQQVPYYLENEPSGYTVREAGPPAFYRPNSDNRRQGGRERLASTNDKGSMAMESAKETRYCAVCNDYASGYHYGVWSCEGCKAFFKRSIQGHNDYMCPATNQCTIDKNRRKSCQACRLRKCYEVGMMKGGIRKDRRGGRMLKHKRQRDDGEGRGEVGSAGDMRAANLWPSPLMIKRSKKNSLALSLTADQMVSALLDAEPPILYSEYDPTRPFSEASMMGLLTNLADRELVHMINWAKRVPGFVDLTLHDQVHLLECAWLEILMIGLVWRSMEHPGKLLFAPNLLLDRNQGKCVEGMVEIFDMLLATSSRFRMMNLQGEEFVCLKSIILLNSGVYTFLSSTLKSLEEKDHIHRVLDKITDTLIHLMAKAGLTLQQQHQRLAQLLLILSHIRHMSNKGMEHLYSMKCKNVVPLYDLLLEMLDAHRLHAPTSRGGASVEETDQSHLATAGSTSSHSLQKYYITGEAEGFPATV

`Cc1cc(O)cc(C)c1Cl`: the Potency result in [1], in experiment [2], in [3], in experiment [5], in experiment [7] and in [8] was “inactive” each time. Also, the compound was classed as inactive in experiment [4], in experiment [6] and in [9].
In the case of `NCCNCCNCCNCCN`, the Potency result in [1], in [2], in [3], in [5], in [7] and in experiment [8] was “inactive” each time. For the same compound, the compound was called inactive in experiment [4] and in experiment [9].
Turning to `CCCCOCCO`, the Potency result in experiment [1], in experiment [2], in experiment [3], in experiment [10], in [5] and in [7] was “inactive” throughout. Also, the Potency result in experiment [8] was “inactive”. Besides, the result in experiment [9] was inactive.
Regarding `Cc1ccc(N)c(S(=O)(=O)O)c1`, the Potency result in experiment [1], in [2], in experiment [3], in experiment [5], in experiment [7] and in [8] was “inactive” throughout. Also, the call in experiment [6] and in experiment [9] was inactive.
As for `OCC#CCO`, the Potency entry in experiment [1], in experiment [2], in experiment [3], in experiment [5], in [7] and in experiment [8] was “inactive” throughout. The call in experiment [9] was inactive.
Turning to `Cc1ccc(C(=O)O)o1`, the Potency result in [1], in [2], in [3], in [5], in experiment [7] and in experiment [8] was “inactive” each time. Besides, the call in experiment [6] and in [9] was inactive.
`CC(C)(C)C(=O)C1C(=O)c2ccccc2C1=O`: the Potency result in experiment [1], in experiment [3], in experiment [5] and in experiment [7] was “inactive” in each case. Besides, the Potency is 54.5 µM (active) in [2], 61.1 µM (active) in [10] and 60.5 µM (active) in experiment [8]. In addition, the call in [9] was inactive.
Turning to `O=C1O[C@H](CO)[C@@H](O)[C@H](O)[C@H]1O`, the Potency entry in experiment [2], in experiment [3], in [10], in [5], in experiment [7] and in [8] was “inactive” each time. Also, the compound was classed as inactive in experiment [4], in experiment [6] and in experiment [9].
On to `COC(=O)c1ccc(C(=O)OC)cc1`, for which the Potency result in experiment [1] and in experiment [3] was “inactive” throughout. Moreover, the Potency is 6.19 µM (active) and inactive in experiment [10]; 6.95 µM (active) and inactive in [7]; 2.2 µM (active) and inactive in experiment [8]. For the same compound, the call in [6] and in [9] was inactive.
`C=C1CC[C@H](O)CC1=C/C=C1\CCC[C@]2(C)[C@@H]([C@H](C)/C=C/[C@H](C)C(C)C)CC[C@@H]12`: the Potency result in experiment [1], in experiment [2], in [3], in [5] and in experiment [7] was “inactive” each time. The outcome in experiment [4], in experiment [6] and in [9] was inactive.
Regarding `CC(=O)CCc1ccccc1`, the Potency entry in experiment [1], in experiment [2], in experiment [3], in [5], in experiment [7] and in experiment [8] was “inactive” throughout. For the same compound, the result in experiment [6] and in experiment [9] was inactive.
With `CC(C)NCC(O)COc1cccc2ccccc12` (stereo not given), the Potency entry in [1], in experiment [2], in experiment [3], in experiment [5], in experiment [7] and in [8] was “inactive” in each case. In addition, the call in experiment [6] and in experiment [9] was inactive.
For `CCc1ccc(O)cc1`, the Potency result in experiment [1], in experiment [2], in [3], in experiment [5], in [7] and in experiment [8] was “inactive” in each case. Also, the result in experiment [6] and in [9] was inactive.
Take `Clc1ccc(Cl)c(Cl)c1Cl`: the Potency result in experiment [1], in experiment [2], in [3], in [5], in [7] and in experiment [8] was “inactive” in each case. Moreover, the compound was called inactive in [6] and in [9].
Regarding `O=Nc1ccc(O)cc1`, the Potency result in [1], in experiment [2], in [3], in experiment [10], in experiment [5] and in [7] was “inactive” each time. In [8], the Potency result is “inactive”. Also, the compound was classed as inactive in [9].
`CC(C)n1c(/C=C/[C@@H](O)C[C@@H](O)CC(=O)O)c(-c2ccc(F)cc2)c2ccccc21`: the Potency result in [1], in [2], in [3], in experiment [5], in [7] and in experiment [8] was “inactive” each time. For the same compound, the outcome in experiment [4] and in [9] was inactive.
For `CCCCC(CC)COC(=O)CCCCCCCC(=O)OCC(CC)CCCC` (stereo not given), the Potency in [1] is 54.9 µM (active) and inactive. In addition, the Potency result in [3], in experiment [5], in [7] and in experiment [8] was “inactive” in each case. The compound was classed as inactive in [6] and in experiment [9].
On to `C[C@@H](O)[C@H]1C(=O)N2C(C(=O)O)=C(S[C@@H]3CN[C@H](C(=O)N(C)C)C3)[C@H](C)[C@H]12`, for which the Potency entry in experiment [1], in experiment [2], in experiment [3], in experiment [5], in experiment [7] and in experiment [8] was “inactive” in each case. Moreover, the result in experiment [4], in [6] and in experiment [9] was inactive.
Turning to `CCCCCCCCCCCCN`, the Potency entry is “inactive and 24.5 µM (active)” in [1]; 27.3 µM (active) and inactive in experiment [7]. Moreover, the Potency result in experiment [2], in experiment [3], in experiment [5] and in experiment [8] was “inactive” each time. In addition, the compound was called inactive in experiment [9].
On to `C=C(C#N)C(=O)OCC`, for which the Potency entry in experiment [1], in [2], in experiment [3], in experiment [5], in experiment [7] and in experiment [8] was “inactive” throughout. Besides, the outcome in [9] was inactive.
Consider `CN(C)c1cccc(O)c1`, for which the Potency result in [1] is “inactive and 54.9 µM (active)”. The Potency result in experiment [2], in experiment [3], in experiment [5], in experiment [7] and in experiment [8] was “inactive” each time. The compound was called inactive in [6] and in experiment [9].
As to `O=C1N=C(O)CN1/N=C/c1ccc(-c2ccc([N+](=O)[O-])cc2)o1`, the Potency result in experiment [1] and in experiment [5] was “inactive” throughout. For the same compound, the call in experiment [4], in experiment [6] and in experiment [9] was inactive.
As to `c1ccc2[nH]cnc2c1`, the Potency result in experiment [1], in experiment [2], in [3], in experiment [5], in experiment [7] and in experiment [8] was “inactive” each time. Moreover, the result in [9] was inactive.
In the case of `C=C(C)C(=O)OCC(CC)(COC(=O)C(=C)C)COC(=O)C(=C)C`, the Potency entry in experiment [1] was “inactive and 42.9 µM (active)”. The Potency entry in experiment [2], in [3], in [5], in experiment [7] and in experiment [8] was “inactive” in each case. Moreover, the call in experiment [6] and in experiment [9] was inactive.
Regarding `COCC(=O)O`, the Potency entry in experiment [1], in experiment [2], in [3], in experiment [10], in experiment [5] and in [7] was “inactive” throughout. Further, the Potency entry in [8] is “inactive”. Besides, in experiment [9], the call was inactive.
In the case of `O=C(O)c1ccc([N+](=O)[O-])cc1`, the Potency result in experiment [1], in [2], in experiment [3], in experiment [5], in [7] and in experiment [8] was “inactive” throughout. The result in experiment [6] and in experiment [9] was inactive.
With `O=C(c1ccc(O)cc1)c1ccc(O)cc1O`, in experiment [1], the Potency result was “inactive and 54.9 µM (active)”. For the same compound, the Potency result in [2], in [3], in experiment [10], in [7] and in experiment [8] was “inactive” in each case. In addition, the result in experiment [6] and in [9] was inactive.
For the compound `COC(=O)Nc1nc2ccc(Sc3ccccc3)cc2[nH]1`, the Potency entry in experiment [1], in [2], in experiment [3], in experiment [5] and in experiment [7] was “inactive” each time. Further, the call in [4], in experiment [6] and in experiment [9] was inactive. In addition, the Potency in [8] was 8.63 µM (active).
For `NC(=O)NNc1ccccc1`, the Potency entry in experiment [1], in experiment [2], in experiment [3], in experiment [5], in experiment [7] and in [8] was “inactive” each time. Also, the result in [4] and in experiment [9] was inactive.
With `CC(=O)[C@@]1(O)CC[C@H]2[C@@H]3CCC4=CC(=O)CC[C@]4(C)[C@H]3CC[C@@]21C`, the Potency result in experiment [1], in [2], in experiment [3], in [5], in [7] and in experiment [8] was “inactive” in each case. Also, the call in [4], in experiment [6] and in [9] was inactive.
With `CC(C)(C)C1CCC(O)CC1` (stereo not given), the Potency result in [2], in [3], in [10], in experiment [5], in [7] and in experiment [8] was “inactive” in each case. In addition, the call in experiment [6] and in [9] was inactive.
For `O=[N+]([O-])c1cccc(Cl)c1`, the Potency result in [2], in experiment [3], in experiment [10], in experiment [5], in [7] and in experiment [8] was “inactive” throughout. The compound was classed as inactive in [6] and in experiment [9].
On to `CCCCCCCCCC(=O)O`, for which the Potency entry in experiment [2], in experiment [3], in [5], in experiment [7] and in experiment [8] was “inactive” in each case. Further, the call in [4], in [6] and in [9] was inactive.
